We go through 11 molecules from ChEMBL document CHEMBL3988442, “University of Dundee, Small-Polar-MMV Screening Library” (2021).

Structures are written as SMILES. For some assays here: Measured potencies and affinities stand elsewhere.

Holding throughout (design): scale not given: direction of the effect not stated beside the values
In assay [1] the target is Protein translocase subunit SecA (Escherichia coli (strain K12)) (UniProt P10408). The assay is described as follows: Assay to Identify E. coli SecA ATPase Inhibitors. The class given is functional. Particulars: 30 µM.
In assay [2] the target is T1, Ubiquitin-activating enzyme e1, putative (Leishmania donovani (strain BPK282A1)) (UniProt E9BSI1).
T1 sequence (whole entry): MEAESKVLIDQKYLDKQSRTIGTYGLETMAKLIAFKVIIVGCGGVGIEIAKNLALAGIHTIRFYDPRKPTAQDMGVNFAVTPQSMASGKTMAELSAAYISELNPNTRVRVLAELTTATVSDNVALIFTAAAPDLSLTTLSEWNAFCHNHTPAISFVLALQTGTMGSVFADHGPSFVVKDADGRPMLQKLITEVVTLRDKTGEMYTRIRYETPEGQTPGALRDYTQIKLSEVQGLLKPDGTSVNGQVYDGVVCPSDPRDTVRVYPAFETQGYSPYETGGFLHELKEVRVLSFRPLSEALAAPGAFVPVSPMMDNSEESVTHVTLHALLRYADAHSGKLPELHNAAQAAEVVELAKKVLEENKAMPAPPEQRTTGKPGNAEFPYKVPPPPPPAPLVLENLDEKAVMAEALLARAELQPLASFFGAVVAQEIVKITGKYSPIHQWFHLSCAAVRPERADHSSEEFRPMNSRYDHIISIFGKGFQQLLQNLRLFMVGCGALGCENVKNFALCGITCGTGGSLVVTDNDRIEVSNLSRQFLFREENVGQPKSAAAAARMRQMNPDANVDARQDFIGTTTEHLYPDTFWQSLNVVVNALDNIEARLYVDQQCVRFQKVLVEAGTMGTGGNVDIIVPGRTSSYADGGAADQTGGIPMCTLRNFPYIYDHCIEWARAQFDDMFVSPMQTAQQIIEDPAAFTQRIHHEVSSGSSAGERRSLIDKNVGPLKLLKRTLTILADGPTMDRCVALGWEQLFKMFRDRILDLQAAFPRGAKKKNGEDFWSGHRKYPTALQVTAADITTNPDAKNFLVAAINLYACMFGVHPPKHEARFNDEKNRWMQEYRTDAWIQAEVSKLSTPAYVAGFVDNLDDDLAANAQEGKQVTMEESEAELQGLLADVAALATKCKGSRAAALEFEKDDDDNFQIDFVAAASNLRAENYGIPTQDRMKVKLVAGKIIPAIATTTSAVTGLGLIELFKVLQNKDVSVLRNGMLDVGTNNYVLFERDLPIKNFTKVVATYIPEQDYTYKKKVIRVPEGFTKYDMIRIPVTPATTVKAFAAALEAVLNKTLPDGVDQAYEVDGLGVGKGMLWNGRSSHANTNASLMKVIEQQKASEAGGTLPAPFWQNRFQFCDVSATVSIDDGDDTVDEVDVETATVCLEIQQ
The assay is described as follows: Leishmania donovani Ubiquitin Activating Enzyme (LdE1). The class given is functional. Particulars: 30 µM.

The target of assay [3] is Sialic acid-binding Ig-like lectin 9 (Homo sapiens) (UniProt Q9Y336). The assay is described as follows: Hs-Siglec9 ALPHAscreen SOP 20170721. Particulars: 10 µM. Background: Bead proximity is the source of the signal in Alpha formats.
The subject of another assay is Trypanosoma cruzi. The assay can be described thus: Trypanosoma cruzi phosphomannomutase and mannose-1-phosphate guanylyltransferase assay. Format: functional. Particulars: 10 µM.
Assay [4] concerns the target T2, Arginase-2, mitochondrial (Homo sapiens) (UniProt P78540).
T2 sequence (whole entry): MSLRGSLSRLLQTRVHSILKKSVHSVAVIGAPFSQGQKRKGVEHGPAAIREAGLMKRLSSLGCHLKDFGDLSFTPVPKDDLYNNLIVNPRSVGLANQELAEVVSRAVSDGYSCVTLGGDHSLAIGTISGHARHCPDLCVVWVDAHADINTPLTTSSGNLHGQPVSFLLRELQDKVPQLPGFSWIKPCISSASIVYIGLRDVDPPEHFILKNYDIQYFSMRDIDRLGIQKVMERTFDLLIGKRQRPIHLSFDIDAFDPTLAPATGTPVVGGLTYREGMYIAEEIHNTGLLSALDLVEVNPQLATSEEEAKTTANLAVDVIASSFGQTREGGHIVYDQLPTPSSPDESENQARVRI
The assay can be described thus: in vitro enzyme assay to detect the production of urea directly proportional to the activity of Arginase II. Note: in the data most compounds retested in dose-response had high values. The class given is functional. Particulars: 33.3 µM.

In assay [5] the target is T3, Proteasome subunit beta (Trypanosoma cruzi) (UniProt O96673).
T3 sequence (whole entry): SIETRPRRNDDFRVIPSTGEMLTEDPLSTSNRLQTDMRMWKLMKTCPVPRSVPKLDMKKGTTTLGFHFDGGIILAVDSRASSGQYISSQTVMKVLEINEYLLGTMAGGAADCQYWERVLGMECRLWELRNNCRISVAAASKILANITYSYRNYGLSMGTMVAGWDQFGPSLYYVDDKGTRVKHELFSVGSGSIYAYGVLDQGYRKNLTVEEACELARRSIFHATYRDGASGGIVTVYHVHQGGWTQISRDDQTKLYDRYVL
The assay is described as follows: Trypanosoma cruzi proteasome chymotrypsin-like activity (TcProtChymo) assay. Note: in the data most compounds retested in dose-response had high values. Format: functional. Particulars: 9.37 µM.

Another assay is filed under the species Homo sapiens. The assay is described as follows: To identify inhibition of the IFN signalling (Jak-Stat) pathway via expression of an eGFP reporter gene under the control of an IFN-stimulated response element (ISRE) containing MxA promoter. Format: functional. Particulars: 30 µM.
Assay [6] has as its target T4, Tyrosyl-tRNA synthetase, putative (Trypanosoma cruzi (strain CL Brener)) (UniProt Q4DSP6).
T4 sequence (whole entry): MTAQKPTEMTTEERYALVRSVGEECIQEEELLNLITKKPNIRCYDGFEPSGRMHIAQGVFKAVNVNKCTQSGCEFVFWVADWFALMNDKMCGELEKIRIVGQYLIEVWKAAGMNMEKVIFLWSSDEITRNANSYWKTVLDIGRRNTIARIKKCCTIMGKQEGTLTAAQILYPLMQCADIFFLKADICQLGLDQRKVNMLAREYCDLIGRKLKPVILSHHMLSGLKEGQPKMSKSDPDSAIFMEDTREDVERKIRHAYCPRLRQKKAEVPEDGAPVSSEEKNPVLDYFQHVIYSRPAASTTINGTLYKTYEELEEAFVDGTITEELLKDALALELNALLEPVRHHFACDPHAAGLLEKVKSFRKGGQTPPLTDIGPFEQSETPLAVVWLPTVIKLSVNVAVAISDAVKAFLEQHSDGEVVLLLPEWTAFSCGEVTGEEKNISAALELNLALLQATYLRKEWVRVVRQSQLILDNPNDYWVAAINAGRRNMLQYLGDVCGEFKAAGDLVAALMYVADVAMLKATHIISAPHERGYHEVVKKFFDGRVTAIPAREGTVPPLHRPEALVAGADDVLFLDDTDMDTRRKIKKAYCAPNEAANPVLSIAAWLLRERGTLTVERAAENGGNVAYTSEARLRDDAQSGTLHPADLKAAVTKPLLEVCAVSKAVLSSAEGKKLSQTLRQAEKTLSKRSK
The assay is described as follows: Trypanosoma cruzi tyrosyl tRNA synthetase (TcYRS) _High Tyrosine SOP. Note: in the data most compounds retested in dose-response had high values. The class given is functional. Particulars: 30 µM.

Assay [7] deals with T4, Tyrosyl-tRNA synthetase, putative (Trypanosoma cruzi (strain CL Brener)). The assay is described as follows: Trypanosoma cruzi tyrosyl tRNA synthetase (TcYRS) SOP. Format: functional. Particulars: 30 µM.
For assay [8], the target named is Chromo domain-containing protein 1 (Saccharomyces cerevisiae (strain ATCC 204508 / S288c) (Baker's yeast)) (UniProt P32657). The assay can be described thus: ScCHD-1 Enzyme Inhibition Assay. Note: in the data most compounds retested in dose-response had high values. The class given is functional. Particulars: 30 µM.
Chromo domain-containing protein 1 (Saccharomyces cerevisiae (strain ATCC 204508 / S288c) (Baker's yeast)), sequence (P32657 whole entry, the tested form may be a part): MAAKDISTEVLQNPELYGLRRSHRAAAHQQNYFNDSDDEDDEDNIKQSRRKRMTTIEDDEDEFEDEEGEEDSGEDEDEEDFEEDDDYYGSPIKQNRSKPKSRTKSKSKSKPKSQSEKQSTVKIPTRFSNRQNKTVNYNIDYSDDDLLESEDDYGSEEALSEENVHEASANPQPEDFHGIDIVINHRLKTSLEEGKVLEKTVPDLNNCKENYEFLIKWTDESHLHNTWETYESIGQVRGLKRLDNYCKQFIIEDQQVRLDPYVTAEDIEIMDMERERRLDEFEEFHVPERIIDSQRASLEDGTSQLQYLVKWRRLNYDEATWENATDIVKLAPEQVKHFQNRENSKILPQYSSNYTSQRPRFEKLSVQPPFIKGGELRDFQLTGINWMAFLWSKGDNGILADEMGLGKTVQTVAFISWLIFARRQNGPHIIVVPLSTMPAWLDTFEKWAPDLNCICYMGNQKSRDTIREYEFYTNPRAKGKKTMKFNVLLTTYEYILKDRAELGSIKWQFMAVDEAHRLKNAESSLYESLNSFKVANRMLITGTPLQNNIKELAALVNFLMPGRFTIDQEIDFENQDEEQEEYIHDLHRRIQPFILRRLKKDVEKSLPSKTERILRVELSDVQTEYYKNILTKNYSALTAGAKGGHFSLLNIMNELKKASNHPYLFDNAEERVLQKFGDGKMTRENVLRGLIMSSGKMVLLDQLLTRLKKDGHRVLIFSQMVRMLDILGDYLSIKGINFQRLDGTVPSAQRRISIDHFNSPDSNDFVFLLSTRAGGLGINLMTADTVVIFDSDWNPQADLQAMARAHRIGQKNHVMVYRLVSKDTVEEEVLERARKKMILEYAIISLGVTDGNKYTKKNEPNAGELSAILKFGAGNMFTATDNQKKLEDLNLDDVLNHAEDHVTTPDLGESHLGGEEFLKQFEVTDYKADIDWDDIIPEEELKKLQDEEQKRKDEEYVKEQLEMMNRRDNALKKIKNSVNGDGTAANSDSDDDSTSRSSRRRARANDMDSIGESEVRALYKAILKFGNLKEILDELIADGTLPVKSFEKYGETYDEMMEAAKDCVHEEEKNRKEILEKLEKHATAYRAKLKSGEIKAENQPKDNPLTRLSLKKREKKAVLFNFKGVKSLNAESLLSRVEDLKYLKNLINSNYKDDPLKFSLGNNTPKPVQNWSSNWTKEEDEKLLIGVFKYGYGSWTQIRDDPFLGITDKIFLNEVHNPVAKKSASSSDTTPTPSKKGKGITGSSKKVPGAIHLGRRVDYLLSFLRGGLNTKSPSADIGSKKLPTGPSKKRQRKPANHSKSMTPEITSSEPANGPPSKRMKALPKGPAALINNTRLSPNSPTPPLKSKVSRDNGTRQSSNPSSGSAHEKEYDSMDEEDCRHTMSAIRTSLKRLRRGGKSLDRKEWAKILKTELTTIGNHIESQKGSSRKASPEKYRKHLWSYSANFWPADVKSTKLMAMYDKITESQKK

Protein translocase subunit SecA (Escherichia coli (strain K12)), sequence (P10408 whole entry): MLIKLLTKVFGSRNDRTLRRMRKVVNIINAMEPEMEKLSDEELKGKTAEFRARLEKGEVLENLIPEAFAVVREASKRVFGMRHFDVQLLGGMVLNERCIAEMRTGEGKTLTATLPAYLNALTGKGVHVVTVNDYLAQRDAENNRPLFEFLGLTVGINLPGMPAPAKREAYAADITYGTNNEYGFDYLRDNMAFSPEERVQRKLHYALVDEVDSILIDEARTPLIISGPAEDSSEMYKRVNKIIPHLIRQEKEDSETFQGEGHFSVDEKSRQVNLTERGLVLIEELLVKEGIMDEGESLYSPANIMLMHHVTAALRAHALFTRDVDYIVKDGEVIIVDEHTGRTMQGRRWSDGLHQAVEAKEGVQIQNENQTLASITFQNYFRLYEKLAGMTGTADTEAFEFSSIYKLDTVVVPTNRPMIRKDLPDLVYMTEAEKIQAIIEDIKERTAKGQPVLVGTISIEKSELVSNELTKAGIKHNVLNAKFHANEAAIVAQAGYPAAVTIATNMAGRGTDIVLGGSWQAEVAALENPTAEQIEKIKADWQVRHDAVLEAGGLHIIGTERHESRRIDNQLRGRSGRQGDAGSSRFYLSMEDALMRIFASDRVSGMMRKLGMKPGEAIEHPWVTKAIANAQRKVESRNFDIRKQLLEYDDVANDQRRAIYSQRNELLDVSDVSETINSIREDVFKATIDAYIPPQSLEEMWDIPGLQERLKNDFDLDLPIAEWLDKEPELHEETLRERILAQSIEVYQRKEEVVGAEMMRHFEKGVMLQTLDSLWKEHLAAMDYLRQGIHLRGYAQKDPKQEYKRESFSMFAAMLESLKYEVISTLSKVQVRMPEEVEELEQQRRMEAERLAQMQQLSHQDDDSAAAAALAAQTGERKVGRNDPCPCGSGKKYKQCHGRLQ
Sialic acid-binding Ig-like lectin 9 (Homo sapiens), sequence (Q9Y336 whole entry): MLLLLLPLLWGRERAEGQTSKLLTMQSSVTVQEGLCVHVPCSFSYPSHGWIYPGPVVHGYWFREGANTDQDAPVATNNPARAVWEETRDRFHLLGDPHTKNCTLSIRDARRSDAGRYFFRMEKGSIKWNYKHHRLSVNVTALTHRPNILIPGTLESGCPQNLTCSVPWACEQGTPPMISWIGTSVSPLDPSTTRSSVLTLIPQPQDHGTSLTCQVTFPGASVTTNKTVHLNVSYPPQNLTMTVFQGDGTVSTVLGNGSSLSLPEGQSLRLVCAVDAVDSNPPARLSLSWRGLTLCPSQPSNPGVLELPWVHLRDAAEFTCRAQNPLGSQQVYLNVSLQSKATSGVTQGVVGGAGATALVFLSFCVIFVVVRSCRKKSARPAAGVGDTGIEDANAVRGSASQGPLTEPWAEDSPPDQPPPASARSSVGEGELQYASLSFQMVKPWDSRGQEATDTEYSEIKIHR

For `Cn1nc2c(cc1=O)CN(Cc1nnc(-c3ccco3)o1)CC2`, the Percent Effect in assay [1] is -3.79%; in [2], 17.9%; in [3] it was -11.1%; with Trypanosoma cruzi, 4.6%; in [4] it was 1.23%; in [5], 13.2%. The Percent Effect in the assay filed under Homo sapiens stood at 7.66%; in assay [6], 4.31%; in assay [7], 22.9%; in [8], 17.4%.
Turning to `CN(Cc1nnc(C2CC2)o1)C1CCN(CCCc2cnn(C)c2)C1` (stereo not given), the Percent Effect is -0.864% in assay [1]; 10.7% in [2]; -3.87% in [3]; -2.61% with Trypanosoma cruzi; -2.22% in assay [4]; 22.1% in [5]. Moreover, the Percent Effect in the assay filed under Homo sapiens is 18.5%; in [6], 11.1%; in assay [7], 15.4%; in assay [8] it was -5.79%.
Consider `Cc1cccnc1CNCC1(O)CCCN(CC2CCCCC2)C1=O` (stereo not given), for which the Percent Effect was -6.4% in assay [1]; 0% in assay [2]; -1.52% in assay [3]; -2.04% in the assay with Trypanosoma cruzi; -3.85% in [4]; 3.25% in assay [5]. Also, the Percent Effect worked out at 1.47% in the assay filed under Homo sapiens, 7.98% in assay [6], 17.1% in assay [7] and 0.826% in assay [8].
In the case of `Cn1ccc(C(=O)NCc2cccc(NC(=O)C3CCC3)c2)cc1=O`, the Percent Effect was -3.75% in assay [1]; 26% in assay [2]; 5.5% in assay [3]; 4.48% in the assay on Trypanosoma cruzi; -1.84% in assay [4]; 12.3% in [5]. For the same molecule, the Percent Effect in the assay listed under Homo sapiens is 12%; in [6] it was 2.94%; in assay [7], 21.2%; in [8] it was -9.82%.
For the molecule `Cc1noc(C2CCN(C(=O)CCc3nccs3)CC2)n1`, the Percent Effect in [1] was 0.362%; in [2], 17.9%; in assay [3], -8.4%; with Trypanosoma cruzi it was -1.78%; in assay [4], 3.28%; in [5], 5.72%. Moreover, the Percent Effect in the assay listed under Homo sapiens is 17.8%; in assay [6], 6.22%; in assay [7] it was 13.2%; in assay [8], -4.78%.
As for `Cc1ccc(C(=O)N2CCCC3(CCCC(=O)N3C)C2)cc1F` (stereo not given), the Percent Effect was -2.74% in assay [1]; 19.5% in assay [2]; -4.32% in [3]; -1.5% in the assay on Trypanosoma cruzi; 4.11% in [4]; 14.5% in assay [5]. In addition, the Percent Effect in the assay listed under Homo sapiens is 5.96%; in assay [6], 7.73%; in [7] it was 10%; in assay [8], -9.62%.
As for `Cc1nccn1-c1cccc(C2CCCN2S(=O)(=O)c2cn(C)cn2)n1` (stereo not given), the Percent Effect in [1] is -6.36%; in assay [2], 1.33%; in [3] it was -0.612%; in the assay with Trypanosoma cruzi, -3.94%; in assay [4], -0.885%; in assay [5], -0.493%. Further, the Percent Effect in the assay filed under Homo sapiens was 22.4%; in [6], 0%; in assay [7], -2.5%; in [8] it was -23.4%.
`CN(C)S(=O)(=O)N1CC[C@]2(C[C@H](Oc3ncccc3F)CO2)C1`: the Percent Effect in assay [1] was -1.29%; in assay [2], 1.3%; in assay [3], 10.8%; with Trypanosoma cruzi, 0.0974%; in assay [4], 0%; in [5], 1.15%. For the same molecule, the Percent Effect is -1.45% in the assay listed under Homo sapiens, 4.74% in [6], 5.13% in assay [7] and 14.3% in assay [8].
Turning to `CCCN1CCCn2nc(CNS(=O)(=O)c3cccc(C#N)c3)cc2C1`, the Percent Effect in [1] was -7.29%; in assay [2], 8.11%; in assay [3], 11.2%; in the assay with Trypanosoma cruzi, 1.84%; in assay [4] it was 2.45%; in [5], 19.4%. Besides, the Percent Effect worked out at 9.83% in the assay listed under Homo sapiens, 6.92% in assay [6], 21.9% in assay [7] and 95% in assay [8].
Turning to `Cc1nc(N2CCCC2)nc2c1CN(C(=O)N1CCOCC1)CC2`, the Percent Effect is -4.38% in assay [1]; 14.3% in [2]; 1.78% in assay [3]; 0.75% in the assay with Trypanosoma cruzi; 3.2% in assay [4]; 15.9% in assay [5]. The Percent Effect in the assay filed under Homo sapiens is 1.81%; in assay [6], 10.6%; in assay [7], 15%; in assay [8], -9.99%.
With `COc1ccc(CN2C[C@@H]3COC[C@]3(CN(C)C)C2)cc1`, the Percent Effect in assay [1] was -12.1%; in assay [2], -1.3%; in [3], -2.55%; in the assay with Trypanosoma cruzi, 1.07%; in [4], -1.22%; in assay [5], 8.56%. Moreover, the Percent Effect in the assay filed under Homo sapiens was -15%; in [6] it was 4.74%; in [7], 7.69%; in assay [8] it was -0.368%.
